Laboratory results published in ChEMBL document CHEMBL3988442, “University of Dundee, Small-Polar-MMV Screening Library” (2021).
For some assays here: Potency and affinity values are given separately.

What was measured:
[1] = target: T1, Methionyl-tRNA synthetase, putative (Leishmania donovani (strain BPK282A1)) (UniProt E9BF75); experiment: Leishmania donovani Methionine tRNA synthetase (LdMetRS):v7. Dose response assay; format: functional; design: conc 80 nM, time 150 minutes
T1 sequence (whole entry): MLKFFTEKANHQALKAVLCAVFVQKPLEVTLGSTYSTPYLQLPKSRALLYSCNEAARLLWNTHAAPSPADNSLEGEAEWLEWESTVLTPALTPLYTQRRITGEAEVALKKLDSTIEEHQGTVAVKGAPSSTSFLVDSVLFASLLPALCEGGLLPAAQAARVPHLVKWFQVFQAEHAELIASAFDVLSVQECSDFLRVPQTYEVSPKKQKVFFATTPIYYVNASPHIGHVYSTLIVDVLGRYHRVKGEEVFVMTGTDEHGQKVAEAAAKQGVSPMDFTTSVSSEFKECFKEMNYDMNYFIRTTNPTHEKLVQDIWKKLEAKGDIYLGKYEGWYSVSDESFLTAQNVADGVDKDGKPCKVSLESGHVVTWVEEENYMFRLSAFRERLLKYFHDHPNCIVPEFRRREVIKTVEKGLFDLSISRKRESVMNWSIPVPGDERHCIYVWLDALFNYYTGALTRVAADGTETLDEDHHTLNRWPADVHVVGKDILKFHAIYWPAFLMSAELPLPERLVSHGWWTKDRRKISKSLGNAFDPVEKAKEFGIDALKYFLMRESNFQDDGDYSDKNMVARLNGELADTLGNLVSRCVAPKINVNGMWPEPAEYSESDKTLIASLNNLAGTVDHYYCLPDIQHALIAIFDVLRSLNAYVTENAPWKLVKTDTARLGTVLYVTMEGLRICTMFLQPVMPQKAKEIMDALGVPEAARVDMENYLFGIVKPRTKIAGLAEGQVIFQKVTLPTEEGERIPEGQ

[2] = target: Protein translocase subunit SecA (Escherichia coli (strain K12)) (UniProt P10408); experiment: Assay to Identify E. coli SecA ATPase Inhibitors; format: functional; design: scale not given: direction of the effect not stated beside the values; conditions: 30 µM
[3] = target: T2, Ubiquitin-activating enzyme e1, putative (Leishmania donovani (strain BPK282A1)) (UniProt E9BSI1); experiment: Leishmania donovani Ubiquitin Activating Enzyme (LdE1); format: functional; design: scale not given: direction of the effect not stated beside the values; conditions: 30 µM
T2 sequence (whole entry): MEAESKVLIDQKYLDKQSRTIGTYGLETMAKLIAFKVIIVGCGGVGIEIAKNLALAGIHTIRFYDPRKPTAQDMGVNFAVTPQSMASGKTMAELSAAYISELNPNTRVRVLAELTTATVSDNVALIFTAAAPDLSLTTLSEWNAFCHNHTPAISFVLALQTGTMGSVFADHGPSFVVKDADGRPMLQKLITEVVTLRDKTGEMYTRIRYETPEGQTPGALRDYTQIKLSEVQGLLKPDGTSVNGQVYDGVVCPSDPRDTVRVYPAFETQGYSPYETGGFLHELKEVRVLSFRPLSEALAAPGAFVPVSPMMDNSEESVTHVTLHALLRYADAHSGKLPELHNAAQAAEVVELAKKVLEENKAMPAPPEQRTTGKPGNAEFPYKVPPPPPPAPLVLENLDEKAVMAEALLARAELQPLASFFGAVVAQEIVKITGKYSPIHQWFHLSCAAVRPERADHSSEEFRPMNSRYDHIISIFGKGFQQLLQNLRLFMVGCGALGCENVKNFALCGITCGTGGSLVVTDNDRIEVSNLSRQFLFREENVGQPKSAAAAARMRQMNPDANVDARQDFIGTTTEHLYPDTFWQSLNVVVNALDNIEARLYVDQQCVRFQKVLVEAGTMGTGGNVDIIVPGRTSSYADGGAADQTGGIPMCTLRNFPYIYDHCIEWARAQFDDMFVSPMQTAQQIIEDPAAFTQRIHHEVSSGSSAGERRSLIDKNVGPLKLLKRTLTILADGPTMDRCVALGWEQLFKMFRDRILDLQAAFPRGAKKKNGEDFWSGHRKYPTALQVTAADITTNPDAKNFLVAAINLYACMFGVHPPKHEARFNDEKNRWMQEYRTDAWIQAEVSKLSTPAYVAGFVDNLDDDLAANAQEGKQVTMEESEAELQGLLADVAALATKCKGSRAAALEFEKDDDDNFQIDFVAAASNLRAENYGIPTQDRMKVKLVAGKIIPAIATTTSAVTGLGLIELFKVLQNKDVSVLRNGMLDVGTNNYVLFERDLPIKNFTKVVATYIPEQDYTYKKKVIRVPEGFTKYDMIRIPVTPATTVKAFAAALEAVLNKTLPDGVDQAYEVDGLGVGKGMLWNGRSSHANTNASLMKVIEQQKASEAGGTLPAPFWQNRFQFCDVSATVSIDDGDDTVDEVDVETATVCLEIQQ

[4] = target: AMP-activated protein kinase, AMPK (Homo sapiens) (UniProt P54646+O43741+P54619+Q9UGJ0+Q9Y478+Q13131+Q9UGI9); experiment: AMP-dependent Kinase enzyme assay. An in vitro enzyme assay that detects ADP turnover that is directly proportional to AMPK activity. This uses naive AMPK that is activated during the assay with MK-8722; format: functional; design: scale not given: direction of the effect not stated beside the values; conditions: 30 µM
[5] = target: Sialic acid-binding Ig-like lectin 9 (Homo sapiens) (UniProt Q9Y336); experiment: Hs-Siglec9 ALPHAscreen SOP 20170721; design: scale not given: direction of the effect not stated beside the values; conditions: 10 µM
Trypanosoma cruzi = experiment: Trypanosoma cruzi phosphomannomutase and mannose-1-phosphate guanylyltransferase assay; format: functional; design: scale not given: direction of the effect not stated beside the values; conditions: 10 µM
[6] = target: T3, Arginase-2, mitochondrial (Homo sapiens) (UniProt P78540); experiment: in vitro enzyme assay to detect the production of urea directly proportional to the activity of Arginase II; format: functional; design: scale not given: in the data most compounds retested in dose-response had high values; conditions: 33.3 µM
T3 sequence (whole entry): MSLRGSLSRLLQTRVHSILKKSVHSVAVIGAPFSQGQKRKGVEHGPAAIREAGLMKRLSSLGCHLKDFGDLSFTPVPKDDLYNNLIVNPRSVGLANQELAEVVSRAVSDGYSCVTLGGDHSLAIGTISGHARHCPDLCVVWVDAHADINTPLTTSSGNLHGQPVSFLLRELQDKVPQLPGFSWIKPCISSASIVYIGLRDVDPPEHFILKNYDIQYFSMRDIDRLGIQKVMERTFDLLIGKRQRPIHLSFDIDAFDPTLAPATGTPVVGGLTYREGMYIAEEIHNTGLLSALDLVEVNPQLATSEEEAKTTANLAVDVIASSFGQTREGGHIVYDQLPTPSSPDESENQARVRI

[7] = target: T4, Proteasome subunit beta (Trypanosoma cruzi) (UniProt O96673); experiment: Trypanosoma cruzi proteasome chymotrypsin-like activity (TcProtChymo) assay.; format: functional; design: scale not given: in the data most compounds retested in dose-response had high values; conditions: 9.37 µM
T4 sequence (whole entry): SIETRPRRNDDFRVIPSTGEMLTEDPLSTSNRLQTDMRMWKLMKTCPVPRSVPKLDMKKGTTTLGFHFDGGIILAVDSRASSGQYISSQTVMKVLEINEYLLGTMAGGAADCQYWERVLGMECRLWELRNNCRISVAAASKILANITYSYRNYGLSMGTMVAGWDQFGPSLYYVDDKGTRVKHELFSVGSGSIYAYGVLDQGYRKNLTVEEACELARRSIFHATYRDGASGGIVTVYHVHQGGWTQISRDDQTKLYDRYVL

Homo sapiens = organism: Homo sapiens; experiment: To identify inhibition of the IFN signalling (Jak-Stat) pathway via expression of an eGFP reporter gene under the control of an IFN-stimulated response element (ISRE) containing MxA promoter.; format: functional; design: scale not given: direction of the effect not stated beside the values; conditions: 30 µM
[8] = target: T5, Tyrosyl-tRNA synthetase, putative (Trypanosoma cruzi (strain CL Brener)) (UniProt Q4DSP6); experiment: Trypanosoma cruzi tyrosyl tRNA synthetase (TcYRS) _High Tyrosine SOP; format: functional; design: scale not given: in the data most compounds retested in dose-response had high values; conditions: 30 µM
T5 sequence (whole entry): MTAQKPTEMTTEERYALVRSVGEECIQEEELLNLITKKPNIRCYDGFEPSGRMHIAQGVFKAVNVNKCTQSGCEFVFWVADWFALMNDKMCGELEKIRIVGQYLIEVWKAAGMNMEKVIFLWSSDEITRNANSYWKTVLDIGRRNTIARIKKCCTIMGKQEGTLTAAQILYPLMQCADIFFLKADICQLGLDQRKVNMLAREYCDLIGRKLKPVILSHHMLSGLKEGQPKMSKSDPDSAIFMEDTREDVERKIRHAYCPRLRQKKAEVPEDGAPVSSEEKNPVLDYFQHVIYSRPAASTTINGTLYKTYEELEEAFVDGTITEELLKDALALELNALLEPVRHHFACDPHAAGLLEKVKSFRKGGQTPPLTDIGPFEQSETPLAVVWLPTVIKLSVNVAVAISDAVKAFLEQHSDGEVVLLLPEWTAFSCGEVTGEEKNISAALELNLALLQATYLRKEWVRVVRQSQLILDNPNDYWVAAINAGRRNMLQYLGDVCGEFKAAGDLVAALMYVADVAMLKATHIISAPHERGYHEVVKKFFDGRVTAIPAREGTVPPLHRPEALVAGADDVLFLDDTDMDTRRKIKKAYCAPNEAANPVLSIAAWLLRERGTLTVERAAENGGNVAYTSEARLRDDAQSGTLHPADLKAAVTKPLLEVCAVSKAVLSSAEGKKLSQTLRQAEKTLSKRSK

[9] = target: T5, Tyrosyl-tRNA synthetase, putative (Trypanosoma cruzi (strain CL Brener)); experiment: Trypanosoma cruzi tyrosyl tRNA synthetase (TcYRS) SOP; format: functional; design: scale not given: direction of the effect not stated beside the values; conditions: 30 µM
[10] = target: Chromo domain-containing protein 1 (Saccharomyces cerevisiae (strain ATCC 204508 / S288c) (Baker's yeast)) (UniProt P32657); experiment: ScCHD-1 Enzyme Inhibition Assay; format: functional; design: scale not given: in the data most compounds retested in dose-response had high values; conditions: 30 µM
Chain of Chromo domain-containing protein 1 (Saccharomyces cerevisiae (strain ATCC 204508 / S288c) (Baker's yeast)) (P32657 whole entry, the tested form may be a part): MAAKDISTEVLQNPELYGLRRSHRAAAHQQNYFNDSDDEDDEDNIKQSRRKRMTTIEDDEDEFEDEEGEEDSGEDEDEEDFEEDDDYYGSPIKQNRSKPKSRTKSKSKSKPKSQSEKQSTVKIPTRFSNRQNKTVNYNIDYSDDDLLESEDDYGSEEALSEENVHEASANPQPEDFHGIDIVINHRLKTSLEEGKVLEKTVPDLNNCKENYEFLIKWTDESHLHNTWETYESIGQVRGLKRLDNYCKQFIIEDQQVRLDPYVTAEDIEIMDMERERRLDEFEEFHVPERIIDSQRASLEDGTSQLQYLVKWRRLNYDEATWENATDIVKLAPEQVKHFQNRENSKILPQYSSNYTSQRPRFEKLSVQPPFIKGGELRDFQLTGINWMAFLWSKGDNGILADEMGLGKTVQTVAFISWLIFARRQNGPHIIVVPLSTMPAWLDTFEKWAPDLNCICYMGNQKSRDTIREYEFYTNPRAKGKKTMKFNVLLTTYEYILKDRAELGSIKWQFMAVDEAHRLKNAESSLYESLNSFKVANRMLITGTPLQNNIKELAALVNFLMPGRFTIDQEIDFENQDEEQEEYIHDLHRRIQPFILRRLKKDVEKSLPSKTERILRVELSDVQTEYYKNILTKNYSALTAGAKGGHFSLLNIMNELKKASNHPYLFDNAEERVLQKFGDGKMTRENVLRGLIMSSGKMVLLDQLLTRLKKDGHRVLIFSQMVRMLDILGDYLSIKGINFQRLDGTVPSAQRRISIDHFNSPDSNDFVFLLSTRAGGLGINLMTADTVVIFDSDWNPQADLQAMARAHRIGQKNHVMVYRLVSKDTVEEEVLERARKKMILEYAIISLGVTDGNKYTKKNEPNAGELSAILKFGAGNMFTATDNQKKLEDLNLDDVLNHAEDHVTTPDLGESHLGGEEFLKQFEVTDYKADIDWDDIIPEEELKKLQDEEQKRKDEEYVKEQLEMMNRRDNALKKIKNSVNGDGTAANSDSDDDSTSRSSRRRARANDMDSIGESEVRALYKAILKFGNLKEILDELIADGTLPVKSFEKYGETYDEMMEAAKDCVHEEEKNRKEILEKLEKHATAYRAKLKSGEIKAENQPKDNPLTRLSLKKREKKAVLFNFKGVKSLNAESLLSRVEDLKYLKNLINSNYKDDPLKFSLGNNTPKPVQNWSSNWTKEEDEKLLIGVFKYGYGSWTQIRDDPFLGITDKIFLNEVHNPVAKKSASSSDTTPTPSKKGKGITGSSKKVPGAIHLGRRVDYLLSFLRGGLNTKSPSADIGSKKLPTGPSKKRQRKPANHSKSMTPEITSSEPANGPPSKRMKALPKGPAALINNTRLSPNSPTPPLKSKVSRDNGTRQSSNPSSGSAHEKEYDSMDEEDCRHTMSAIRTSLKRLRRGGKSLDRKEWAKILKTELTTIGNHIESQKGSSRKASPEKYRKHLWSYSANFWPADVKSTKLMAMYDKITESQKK

Chain of Sialic acid-binding Ig-like lectin 9 (Homo sapiens) (Q9Y336 whole entry): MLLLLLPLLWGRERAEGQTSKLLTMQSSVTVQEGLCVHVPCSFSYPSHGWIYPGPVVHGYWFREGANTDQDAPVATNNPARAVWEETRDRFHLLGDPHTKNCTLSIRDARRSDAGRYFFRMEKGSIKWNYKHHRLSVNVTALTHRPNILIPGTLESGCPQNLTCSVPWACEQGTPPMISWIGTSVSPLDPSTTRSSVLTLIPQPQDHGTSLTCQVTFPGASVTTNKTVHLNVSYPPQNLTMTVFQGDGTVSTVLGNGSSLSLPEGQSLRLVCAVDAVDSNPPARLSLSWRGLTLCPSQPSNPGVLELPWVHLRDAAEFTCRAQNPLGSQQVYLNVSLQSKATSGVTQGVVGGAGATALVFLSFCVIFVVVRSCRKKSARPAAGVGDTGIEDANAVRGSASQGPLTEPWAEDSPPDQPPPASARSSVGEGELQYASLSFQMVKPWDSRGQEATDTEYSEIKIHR
Chain of Protein translocase subunit SecA (Escherichia coli (strain K12)) (P10408 whole entry): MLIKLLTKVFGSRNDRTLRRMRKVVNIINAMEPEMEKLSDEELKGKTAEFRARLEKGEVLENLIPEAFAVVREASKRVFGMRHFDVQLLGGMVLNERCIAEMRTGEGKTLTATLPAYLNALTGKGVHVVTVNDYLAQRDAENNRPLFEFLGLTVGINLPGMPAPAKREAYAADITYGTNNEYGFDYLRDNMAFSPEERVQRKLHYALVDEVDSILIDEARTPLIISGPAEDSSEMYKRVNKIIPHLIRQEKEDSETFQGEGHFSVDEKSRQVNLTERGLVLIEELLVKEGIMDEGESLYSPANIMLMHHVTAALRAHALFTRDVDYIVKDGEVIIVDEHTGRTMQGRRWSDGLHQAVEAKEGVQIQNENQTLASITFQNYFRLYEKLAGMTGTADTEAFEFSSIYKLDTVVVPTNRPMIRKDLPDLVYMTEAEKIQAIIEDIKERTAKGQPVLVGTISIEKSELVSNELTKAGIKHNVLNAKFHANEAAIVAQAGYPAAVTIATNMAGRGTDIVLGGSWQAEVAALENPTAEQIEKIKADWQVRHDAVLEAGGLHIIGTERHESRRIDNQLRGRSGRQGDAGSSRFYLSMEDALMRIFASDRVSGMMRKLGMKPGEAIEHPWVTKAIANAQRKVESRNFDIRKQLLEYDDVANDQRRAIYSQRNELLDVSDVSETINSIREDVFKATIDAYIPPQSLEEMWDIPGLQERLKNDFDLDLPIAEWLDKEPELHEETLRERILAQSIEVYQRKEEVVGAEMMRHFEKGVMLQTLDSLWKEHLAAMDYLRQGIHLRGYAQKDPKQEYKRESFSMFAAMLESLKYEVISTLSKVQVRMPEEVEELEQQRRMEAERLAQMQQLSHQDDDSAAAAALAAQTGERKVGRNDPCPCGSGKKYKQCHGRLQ

Work on CC(C)C[C@H](N)COc1cccc(F)c1Oc1ccc(Cl)cc1 yielded a PXC50 ([1]; BOTTOM 2.189725924, HILLSLOPE 1.340429131, MAX_EFFECT 78.50287908, TOP 100.0) of 4.39, a PXC50 ([1]; BOTTOM 6.665693755, HILLSLOPE 1.000390525, MAX_EFFECT 63.08724832, TOP 89.83359252) of 4.34 and a PXC50 ([1]; BOTTOM 8.555350196, HILLSLOPE 1.300138335, MAX_EFFECT 82.32235702, TOP 100.0) of 4.4. The PXC50 ([1]; BOTTOM 9.084234051, HILLSLOPE 1.282962904, MAX_EFFECT 79.16666667, TOP 100.0) was 4.36 and the PXC50 ([1]; BOTTOM -2.40342641, HILLSLOPE 1.582156808, MAX_EFFECT 66.8261563, TOP 100.0) was 4.18.
Cc1nnc(NCC2(c3ccccc3)CC2)c(C#N)c1C was tested, and the PXC50 ([1]; MAX_EFFECT 6.650831354) was < 4, the PXC50 ([1]; MAX_EFFECT 11.79577465) was < 4 and the Percent Effect [2] was -6.81%. The Percent Effect [3] was 0%, the Percent Effect [4] was -11.8% and the Percent Effect [5] was 5.06%. The Percent Effect (Trypanosoma cruzi) was -3.09%, the Percent Effect [6] was 1.43% and the Percent Effect [7] was 8.1%. For the same compound, the Percent Effect (Homo sapiens) was 13%, the Percent Effect [8] was -0.529% and the Percent Effect [9] was 4.88%. The Percent Effect [10] was -4.42%.
With CC(C)c1nc(CNC2CCCN(c3cccnn3)C2)no1 (stereo not drawn) the PXC50 ([1]; BOTTOM -4.804668592, HILLSLOPE 1.43236327, MAX_EFFECT 76.8115942, TOP 100.0) was 4.38, the PXC50 ([1]; BOTTOM -10.26857321, HILLSLOPE 1.286287287, MAX_EFFECT 68.70748299, TOP 100.0) was 4.3 and the PXC50 ([1]; MAX_EFFECT 0.790513834) was < 4. The PXC50 ([1]; MAX_EFFECT 4.444444444) was < 4 and the PXC50 ([1]; MAX_EFFECT 61.12084063) was < 4.
